# Measurements: PubChem BioAssay (NCI)
# Compounds without any hit were thinned out: in the full panel of roughly 83,000, 20% have a hit.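 48-hour exposure, single concentration, 96-well plates; percent growth endpoint where 0 means no net growth. Active: below 10.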 Active and inactive are the calls of the source.
# Tested on: SW-620 colon
# Assay: NCI-60 one-dose screen, 48 h (100 = growth as untreated, 0 = no growth, -100 = all killed)
# Details: 10 µM unless noted
# Procedure: Growth inhibition of the SW-620 human tumor cell line is measured as a screen for anti-cancer activity. Cells are grown in 96 well plates and exposed to the test compound for 48 hours. Compounds are tested at a single concentration, which is 10^-5 M for most compounds. The reported endpoint is percent growth (GI% or GIPRCNT), where numbers from 0 - 100% represent growth inhibition, and numbers from -100% - 0 represent cell death. For example, a value of 40 represents 60% growth inhibition. A value of 0 means no net growth occurred over the course of the experiment. A value of -40 indicates 40% of cells at the beginning of the experiment died by the end of the experiment. A value of -100 means all cells are dead at the end of the experiment.
# NCI-60 Human Tumor Cell Lines Screen was performed using the standard one-dose NCI protocol, which is described in more detail at https://dtp.cancer.gov/discovery_development/nci-60/default.htm.
# Compounds with GIPRCNT values below 10 were considered active. Activity score was based on GIPRCNT using the following formula: […]
# Score is 0 for GIPRCNT values of 100 or above, 50 for GIPRCNT values of 0, and 100 for GIPRCNT values of -100.
row,SMILES,growth
1,COc1cc(/C=N/N(C)C)ccc1O,90.7% (inactive)
2,Cn1cc(-c2csc(-c3cn(C)c4ncccc34)n2)c2ccccc21,20.7% (inactive)
3,CC(C)n1cc2c(N)ncnc2n1,110% (inactive)
4,CS(=O)(=O)c1ccc(-c2cnc3ccc(-c4cccc(S(C)(=O)=O)c4)nn23)cc1,75.6% (inactive)
5,CCN(CC)CC(O)CNc1c2ccc([N+](=O)[O-])cc2nc2cc(OC)c(OC)cc12 (stereo not given),4.13% (active)
6,c1ccc2c(Nc3cccc4ccccc34)cccc2c1,19% (inactive)
7,Cn1c2ccccc2c2c3[nH]c(=O)[nH]c(=O)c3c3c4ccccc4n(C)c3c21,33.1% (inactive)
8,Nc1cccc(NC(=O)C(=O)Nc2cccc(N)c2)c1,95.5% (inactive)
9,Cc1ccc(C2CC3c4ccccc4C2C2CCCCN32)cc1 (stereo not given),106% (inactive)
10,O=C(Nc1nc(-c2ccccc2)cc(-c2ccc(Cl)cc2)n1)c1ccncc1,90.9% (inactive)
11,c1ccc(-c2nc(N3CCOCC3)c3c4c(sc3n2)CCCCC4)nc1,88.6% (inactive)
12,C/C(=C(/c1ccc(O)cc1)c1ccc(OCCN2CCCC2)cc1)c1ccccc1,67.8% (inactive)
13,COc1c(C2CC(=O)Nc3c2cnn3Cc2ccco2)cc2c(c1OC)OCO2 (stereo not given),23% (inactive)
14,C[C@@]1(N2C(=O)OC[C@@H]2c2ccccc2)C(=O)N([C@H](CC(=O)N2CCC(N3CCCCC3)CC2)C(=O)NCc2cccc(C(F)(F)F)c2)[C@@H]1/C=C/c1ccccc1,58.5% (inactive)
15,COc1ccc(C/C(C)=C(\c2ccc(Cl)cc2)c2ccc(OCCN3CCCCCC3)cc2)cc1,58.4% (inactive)
16,O=C1c2cc3c(cc2-c2c1c1cc(Cl)c(Cl)cc1c(=O)n2C[C@H](O)CO)OCO3,12.7% (inactive)
17,CCCCCCCCCCCCCC(=O)C(C)N (stereo not given),80.4% (inactive)
18,COc1cc(OC)c(/C=C/S(=O)(=O)Cc2ccc(OC)c(N)n2)c(OC)c1,25.5% (inactive)
19,CS(=O)(CCCCN=C=S)=NC(=O)c1c(F)c(F)c(F)c(F)c1F (stereo not given),74.5% (inactive)
20,COc1ccc(-c2cc(-c3ccc(N(C)C)cc3)nc(NC(=O)c3ccncc3)n2)cc1,98.7% (inactive)

row,SMILES,growth
1,N=c1c2ccccc2nc2n1CCCCC2,110% (inactive)
2,C[C@@H]1CC[C@@H]2[C@@H]1[C@H](OC(=O)/C=C/c1ccccc1)[C@]1(C3CCCCC3)C[C@@H](OC(=O)CO)[C@@]2(C)O1,77.6% (inactive)
3,Nc1cc(O)cc2cccnc12,79.7% (inactive)
4,OCC1C2C=CC(C2)C1CO (stereo not given),98% (inactive)
5,CCOC(=O)C(CC)n1c(=O)c2cc(OC)c(OC)cc2c2cnc3[nH]ccc3c21 (stereo not given),79.9% (inactive)
6,CCN(CC)CCCNc1cc(OC)cc2nc3cc(Cl)ccc3nc12,-36.9% (active)
7,C=CCSc1nnc(-c2ccc(C(C)(C)C)cc2)n1-c1cccc(C(F)(F)F)c1,46.2% (inactive)
8,Cc1ccc2c(NCCCN(C)C)c3c(C)nn(C)c3nc2c1,23.5% (inactive)
9,CC(=O)OC1Oc2cc(C)c(C)cc2-c2oc(=O)c(-c3cc4ccc(N(C)C)cc4oc3=O)cc21 (stereo not given),104% (inactive)
10,COc1ccc2nc3cc(Cl)ccc3c(N3CCN(c4nccc(NCc5ccccc5)n4)CC3)c2c1,68% (inactive)
11,CC(=O)O[C@H]1CC[C@]2(C)[C@H]3CC[C@@H]4[C@H]5[C@H](C(C)C)CC[C@]5(C(=O)OCC(CO)(CO)N=C(N)N)CC[C@@]4(C)[C@]3(C)CC[C@H]2C1(C)C,-71.5% (active)
12,C=C1C(=O)O[C@H]2[C@H]1CC/C(Cn1cc(Cc3c[nH]c4ccccc34)nn1)=C\CC[C@@]1(C)O[C@@H]21,-58.7% (active)
13,CC#CC#Cc1cccc(=O)o1,27.3% (inactive)
14,O=C1c2c[n+](Cc3ccccc3)ccc2-c2nc3ccccc3c3ccnc1c23,-12.9% (active)
15,CC/C=C\C[C@H](O)C/C=C1/C(=O)C=C[C@@H]1C/C=C\CCCC(=O)NC(C)C,11.7% (inactive)
16,CN1CCN(Cc2ccc(NC(=O)c3cncc(C#Cc4c(N)ncc5ccc(C#N)cc45)c3)cc2C(F)(F)F)CC1,-69.2% (active)
17,CC/C=C\C[C@H](O)C/C=C1/C(=O)C=C[C@@H]1C/C=C\CCCC(N)=O,5.37% (active)
18,O=C(COc1cccc(/C=C2/Oc3ccccc3C2=O)c1)Nc1nccs1,97.2% (inactive)
19,COCCOC(=O)C1=C(C)NC(=S)NC1c1ccc2c(c1)OCO2 (stereo not given),106% (inactive)
20,CCCCCCCCCCCCCCCCCCNC(=O)[C@H]1CSC(c2ccc(F)c(OC)c2)N1 (stereo not given in full),-74.5% (active)
